Source: PubChem
Rows were chosen to be rich in hits. Some 1.1% of all compounds tested hit in one or more screens of this group.
NCOA2 inhibitor: inhibits human steroid receptor coactivator 2. Q15596. HEK293 GAL4-SRC2 luciferase reporter, luminescence. inhibition, % at 9 µM. 370,000 tested, 0.17% active;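 active = inhibition above the mean inhibition of all tested compounds plus 3 SD, set per campaign, cut at about 52% in these data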;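 note: 0% = DMSO treated cells and 100% = cells given Gossypol at 36 µM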
NCOA1 inh: human NCOA1 inhibition. Q15788. HEK293 GAL4-SRC1 luciferase reporter, luminescence. inhibition, % at 3.6 µM. 360,000 tested, 0.12% active;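 active = inhibition above the campaign mean plus 3 SD, with each screening campaign given its own cutoff, cut at about 60% in these data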;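 note: 0% = DMSO treated cells and 100% = gossypol at 36 µM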
GalR3 antag: blocks the human galanin receptor 3 | O60755 | HEK293 GalR3-CNG cAMP membrane potential fluorescence; galR3 body fused to GalR1 C-terminus | inhibition, % at 3 µM | 360,000 tested, 0.44% active;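 active = inhibition above the screen-wide average plus 3 SD, cut at about 13% in these data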;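 note: forskolin and galanin both at EC90 stimulate the cells; cAMP rise reported by CNG channel membrane potential dye signal; 0% = forskolin plus galanin with DMSO and 100% = forskolin alone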
SRC3 inh: human NCOA3 inhibition | inhibition, % at 3.6 µM | 360,000 tested, 0.17% active | Q9Y6Q9 | HEK293 GAL4-SRC3 luciferase reporter, luminescence;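 active = inhibition above a per-campaign cutoff, the mean of all compounds plus 3 SD, cut at about 60% in these data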;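 note: 0% = DMSO-treated cells and 100% = gossypol-treated cells at 36 µM; higher means less SRC3-driven luciferase light from the GAL4 reporter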
Target sequence (Q9Y6Q9 whole entry, looked up, the tested form may be a part): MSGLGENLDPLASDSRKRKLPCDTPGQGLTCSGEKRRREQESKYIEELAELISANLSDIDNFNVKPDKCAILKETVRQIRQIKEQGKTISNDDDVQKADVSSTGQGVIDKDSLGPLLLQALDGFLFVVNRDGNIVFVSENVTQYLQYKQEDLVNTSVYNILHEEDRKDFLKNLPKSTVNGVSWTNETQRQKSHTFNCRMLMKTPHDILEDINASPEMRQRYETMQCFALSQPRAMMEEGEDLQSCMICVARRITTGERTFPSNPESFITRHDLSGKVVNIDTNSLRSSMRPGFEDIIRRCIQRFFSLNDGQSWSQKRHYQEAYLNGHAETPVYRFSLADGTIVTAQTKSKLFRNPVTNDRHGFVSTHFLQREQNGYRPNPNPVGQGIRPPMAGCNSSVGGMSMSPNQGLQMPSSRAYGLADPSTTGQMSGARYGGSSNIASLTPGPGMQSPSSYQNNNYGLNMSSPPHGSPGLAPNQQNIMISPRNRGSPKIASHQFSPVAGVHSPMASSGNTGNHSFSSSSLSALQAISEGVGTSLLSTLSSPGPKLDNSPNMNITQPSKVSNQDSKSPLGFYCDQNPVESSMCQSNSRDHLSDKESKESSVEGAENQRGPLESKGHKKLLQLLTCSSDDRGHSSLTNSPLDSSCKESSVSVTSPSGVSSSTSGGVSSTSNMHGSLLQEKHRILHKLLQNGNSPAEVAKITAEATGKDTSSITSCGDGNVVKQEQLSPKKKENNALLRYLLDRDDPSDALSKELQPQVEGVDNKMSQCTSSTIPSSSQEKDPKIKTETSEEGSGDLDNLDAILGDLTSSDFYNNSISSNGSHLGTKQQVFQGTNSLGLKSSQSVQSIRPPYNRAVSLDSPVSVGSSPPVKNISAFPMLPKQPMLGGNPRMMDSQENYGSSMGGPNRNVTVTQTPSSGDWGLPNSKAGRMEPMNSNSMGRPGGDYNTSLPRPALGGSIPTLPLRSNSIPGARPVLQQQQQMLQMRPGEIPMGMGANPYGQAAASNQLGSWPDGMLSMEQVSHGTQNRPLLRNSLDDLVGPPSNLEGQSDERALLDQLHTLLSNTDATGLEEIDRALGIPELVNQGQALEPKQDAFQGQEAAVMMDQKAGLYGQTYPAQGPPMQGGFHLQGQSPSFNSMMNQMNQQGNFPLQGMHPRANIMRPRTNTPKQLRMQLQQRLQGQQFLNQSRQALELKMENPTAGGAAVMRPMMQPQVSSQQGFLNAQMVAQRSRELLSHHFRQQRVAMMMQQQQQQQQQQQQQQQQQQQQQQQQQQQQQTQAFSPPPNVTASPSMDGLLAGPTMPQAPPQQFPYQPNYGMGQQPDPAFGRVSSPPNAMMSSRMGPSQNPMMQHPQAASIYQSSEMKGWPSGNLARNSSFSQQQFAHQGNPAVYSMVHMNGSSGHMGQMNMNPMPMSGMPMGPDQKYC
NR5A2 inv ag: suppresses constitutive activity of human LRH-1. O00482. HEK293T StAR-luciferase reporter, LRH-1 transfected, 24 h. inhibition, % at 3.6 µM. 360,000 tested, 0.13% active. AID 602396;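 active = inhibition above the mean inhibition of all tested compounds plus 3 SD, cut at about 73% in these data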;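 note: 0% = DMSO wells and 100% = reporter-only cells lacking LRH-1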
NR2F2 inh: blocks human COUP-TFII nuclear receptor | 370,000 tested, 0.7% active | HEK293T NGFI-A luciferase reporter, luminescence | P24468 | inhibition, % at 8.6 µM;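 active = inhibition above a per-plate cutoff, mean inhibition of test wells between control levels plus 3 SD, cut at about 38% in these data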;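 note: cells cotransfected with COUP-TFII expression vector driving the NGFI-A reporter; 0% = median of COUP-TF2 test wells and 100% = reporter-only cells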
Gal4-VP16 ctr: counter-screen for COUP-TFII antagonists: inhibitors of VP16. inhibition, % at 8.5 µM. HEK293 Gal4-VP16 luciferase reporter, luminescence. AID 687007. 2,500 tested, 25% active. shares compounds with NR2F2 inh; in the data active = inhibition above about 13%
NR2F2 inh conf: COUP-TFII (NR2F2) inhibition, confirmation assay; shares compounds with NR2F2 inh; HEK293 NGFI-A luciferase reporter, luminescence; inhibition, % at 8.5 µM; 2,500 tested, 45% active;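 active = mean inhibition over three repeats above a set limit taken from the earlier primary screen, cut at about 38% in these data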;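 note: 100% = cells given the luciferase reporter alone without the COUP-TF2 vector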
* hit, by the source's call; nt = no result shown.

SMILES | NCOA2 inhibitor | NCOA1 inh | GalR3 antag | SRC3 inh | NR5A2 inv ag | NR2F2 inh | Gal4-VP16 ctr | NR2F2 inh conf
CCN1CCS/C1=C\C=C\C1=[N+](CC)CCS1 | -11.5 | 42.4 | 15.4* | 33.7 | 57.1 | 68.1* | 11.8 | 63.6*
CC1Sc2ccc(S(=O)(=O)N3CCC(C(=O)Nc4ccc(Cl)cc4)CC3)cc2NC1=O (stereo not drawn) | 23.2 | 3.3 | 11.5 | 17.9 | 21.8 | 65.8* | 16.1* | 72.5*
OC[C@H]1O[C@@H](n2cnc3c(NC4CCCC4)ncnc32)[C@H](O)[C@@H]1O | -34.3 | -27.4 | 3.2 | -25.0 | 1.1 | -51.7 | nt | nt
CCN(CC)S(=O)(=O)c1ccc(N2CCN(c3ccccc3OC)CC2)c(N)c1 | 17.7 | 4.7 | -6.7 | 11.9 | 16.0 | 48.4* | 5.8 | 22.3
O=S1(=O)c2c(cccc2N2CCSCC2)Oc2ccccc2CN1Cc1cn(Cc2ccccc2C(F)(F)F)nn1 | 23.5 | nt | nt | nt | nt | -2.9 | nt | nt
O=C(CSc1nnc(-c2ccc(Cl)cc2)n1-c1ccccc1)NN=Cc1c[nH]c2ccccc12 | 13.3 | nt | nt | nt | nt | -2.2 | nt | nt
COc1ccc(-c2cc(C(=O)N(C3CCCCC3)C3CCCCC3)no2)cc1 | -6.5 | nt | nt | nt | nt | -6.9 | nt | nt
COc1ccc(-c2cc(-c3nnc(SCC(=O)Nc4ccccc4-c4ccccc4)n3N)[nH]n2)cc1 | -27.7 | nt | nt | nt | nt | 7.9 | nt | nt
O=[N+]([O-])c1ccc(NCCCN2CCC(C(O)(c3ccccc3)c3ccccc3)CC2)cc1 | 8.1 | nt | nt | nt | nt | -31.0 | nt | nt
COC(=O)[C@]12C[C@H](CC(=O)NCCc3ccccc3OC)C(=O)N(CCc3ccc(OC)c(OC)c3)C1=C[C@H](C1CCCC1)O[C@@H]2C | 1.0 | nt | nt | nt | nt | -4.0 | nt | nt
O=C(NCc1ccccc1F)c1ccc2c(c1)OCO2 | 10.4 | -2.3 | -6.3 | -20.8 | -26.5 | 1.1 | nt | nt
CC(=O)c1cn(CCOc2ccc(F)cc2)c2ccccc12 | 29.9 | 1.2 | -8.6 | -16.4 | 12.3 | 47.1* | -12.9 | 11.5
c1ccc(C[n+]2cccc3c4ccccc4ccc32)cc1 | 18.9 | 19.2 | -3.4 | 32.6 | 60.6 | 52.8* | 3.0 | 44.9*
O=S(=O)(CC1NCc2cc(F)ccc21)NCc1ccccc1 (stereo not drawn) | 6.0 | nt | nt | nt | nt | -7.5 | nt | nt
O=C(NCCO)[C@H](Cc1ccccc1)NC1(C(=O)NCCc2c[nH]c3ccccc23)CCCCC1 | nt | nt | nt | nt | nt | -7.9 | nt | nt
Cc1ccccc1-n1nc(C)c2cc(C(=O)N3CCOCC3)sc21 | -11.8 | -29.4 | -5.2 | -4.0 | 18.5 | 3.2 | nt | nt
COc1ccc(Cl)cc1-c1cc(C(=O)Nc2ccc(C)c(NS(C)(=O)=O)c2)[nH]n1 | 25.1 | 14.1 | -4.8 | 2.1 | 8.1 | 38.1* | -10.4 | -4.3
N#Cc1ccc(/C=C2\CC3(OC(=O)C4CCCCC4)CCCN2C3)cc1 (stereo not drawn) | -20.6 | nt | nt | nt | nt | 3.6 | nt | nt
N#CCOc1nc(N2CCCCC2)nc(N2CCCCC2)n1 | 26.9 | -0.9 | -8.9 | 19.5 | 28.1 | -2.1 | nt | nt
Cc1nc(N2CCN(Cc3ccccc3)CC2)nc2c1C(=O)CC(C)C2 (stereo not drawn) | 0.5 | -7.4 | -1.7 | -7.2 | -18.6 | 13.6 | nt | nt
Cc1ccc(S(=O)(=O)Nc2ccc3nc(C)sc3c2)cc1 | nt | 16.0 | nt | 15.8 | 20.3 | nt | nt | nt
CC(=O)N(CCc1ccccc1)c1ccc2c(c1)C1CC2CCN1C(=O)OCc1ccccc1 (stereo not drawn) | 33.7 | 4.7 | -9.0 | 0.0 | -14.0 | 37.9* | -5.5 | 7.4
COc1cccc(NC(=O)CSc2nnc(-c3cc(C)n(-c4ccccc4)c3C)o2)c1 | 40.2 | 43.1 | -0.1 | 48.6 | 58.7 | 68.0* | 30.1* | 69.9*
Cc1ccc(C(C)C)c(OCc2ccc(C(=O)N/N=C/c3ccc(C(=O)O)cc3)cc2)c1 | 47.0 | -24.8 | -5.6 | -1.0 | -26.1 | 39.5* | 24.3* | 8.2
Cc1ccc2c(c1)[nH]c1c(N3CCN(Cc4ccccc4)CC3)ncnc12 | 3.2 | 14.1 | 8.8 | 20.5 | 22.5 | 66.7* | 0.1 | 40.0*
SMILES | NCOA2 inhibitor | NCOA1 inh | GalR3 antag | SRC3 inh | NR5A2 inv ag | NR2F2 inh | Gal4-VP16 ctr | NR2F2 inh conf
CCCCCCCC/C=C\CCCCCCCC(=O)NCCc1ccc(O)c(O)c1 | 48.5 | 59.9 | 0.0 | 61.8* | 78.5* | 59.2* | -0.1 | 11.2
COC(=O)[C@H](Cc1ccccc1)N(Cc1cn(Cc2ccccc2)nn1)S(=O)(=O)c1ccccc1Br | 18.3 | nt | nt | nt | nt | 0.9 | nt | nt
Cc1c(NC(=O)C2CCCN(S(=O)(=O)c3ccccc3[N+](=O)[O-])C2)c(=O)n(-c2ccccc2)n1C (stereo not drawn) | -1.1 | nt | nt | nt | nt | -1.3 | nt | nt
C=CCN(CC#CC1=CCCCC1)CC1CC1 | -23.4 | nt | nt | nt | nt | -25.3 | nt | nt
O=C(NCc1ccncc1)c1ccc(Oc2ccccc2)cc1 | 6.5 | -2.7 | -10.7 | 10.7 | 20.6 | 21.6 | nt | nt
COC[C@H]1CCCN1c1cccc2c1S(=O)(=O)N(C1CC1)CCCO2 | 9.8 | nt | nt | nt | nt | 5.3 | nt | nt
Cc1ccc(F)cc1C(=O)N(Cc1ccccn1)CC1CCCO1 (stereo not drawn) | -0.6 | nt | nt | nt | nt | -7.8 | nt | nt
Cc1cc(C(=O)NCC2COc3ccccc3O2)c2ccccc2n1 (stereo not drawn) | -19.1 | 9.8 | -6.1 | 18.6 | -3.6 | 38.3* | 4.4 | 4.7
COc1ccc(NC(=O)c2ccc(S(=O)(=O)N(C)c3ccccc3)cc2)cn1 | 12.8 | 5.2 | -5.6 | 1.7 | 1.1 | 41.1* | -1.6 | 15.9
O=c1c2ccccc2n(Cc2ccco2)n1[C@@H](Cc1ccccc1)Cn1cc(-c2ccc(-c3ccccc3)cc2)nn1 | -7.0 | nt | nt | nt | nt | -13.4 | nt | nt
Cc1nnc(SCC(=O)N2CCC(c3noc4ccc(F)cc34)CC2)s1 | 45.7 | 62.3* | -2.2 | 63.2* | 20.7 | 49.4* | 5.4 | 19.3
Cc1cc(C(=O)CN2C(=O)c3ccccc3S2(=O)=O)c(C)n1CC1CCCO1 (stereo not drawn) | 88.5* | 80.2* | 4.8 | 87.9* | 89.1* | 93.4* | 86.0* | 96.5*
C=C1C(=O)[C@@]23[C@H](O)C[C@@H]4C(C)(C)CC[C@H](O)[C@]4(C)[C@@H]2C[C@H](O)[C@@H]1[C@H]3O | 50.0 | 12.0 | 1.3 | -4.3 | 26.9 | -16.8 | nt | nt
O=C(c1cc2c(s1)-c1ccccc1S(=O)(=O)C2)N1CCN(Cc2ccccc2)CC1 | 19.8 | 1.4 | -3.8 | -2.4 | 13.9 | 38.7* | -13.7 | 25.8
CN(C)C(CNC(=O)c1cc(S(=O)(=O)N(C)c2ccccc2)ccc1Cl)c1cccs1 (stereo not drawn) | 6.6 | 12.1 | -4.1 | 9.8 | -22.1 | 40.5* | 8.9 | 15.1
Cn1c(=O)n(C)c2cc([N+](=O)[O-])c(N3CCN(C(=O)c4ccccc4Cl)CC3)cc21 | 13.8 | 17.0 | -11.8 | 25.6 | 24.2 | 45.2* | -7.8 | 15.2
O=c1c2[nH]c3ccccc3c2ncn1CCC1=CCCCC1 | -25.3 | -20.9 | -2.5 | -36.2 | -16.1 | -8.4 | nt | nt
c1ccc2c(c1)CCN(c1ncnc3c1[nH]c1ccccc13)C2 | 36.1 | 22.8 | 7.8 | 31.8 | 46.2 | 70.9* | 3.5 | 75.7*
CCOc1ccc(CCNC(=O)c2ccc(Cl)c(S(=O)(=O)N3CCOCC3)c2)cc1OCC | 9.4 | 16.0 | -5.6 | 26.2 | 17.0 | 21.7 | nt | nt
